Screens deposited in PubChem BioAssay by National Center for Advancing Translational Sciences (NCATS).
A selection: hits, their analogues and other compounds. The true share with any hit is near 22%.
Shiga inhibitor = inhibitors of Shiga toxin in Vero cells. Vero cells, Shiga toxin protein synthesis inhibition reporter. inhibition, % at 38.7 µM. 290,000 tested, 9.2% active; in the data active means inhibition mostly above about 28%, no sharp cut-off; inactive means mostly below about 43%; further: 0% is about no effect
CHX counter = counter-screen hit for Shiga toxin inhibitors, cycloheximide | 300,000 tested, 12% active | cell reporter, cycloheximide protein synthesis inhibition counterscreen | max response, %; in the data active means max response mostly above about 13%, no sharp cut-off; inactive means mostly below about 14%; further: read at 38.3 µM for the half of the compounds with a filed dose; 0% is about no effect
Pf growth 48h = inhibits P. falciparum growth in the first generation, 48 h | Potency, µM (series often up to 28.7 µM), for the others: top-dose activity change, negative = inhibition, actives largely listed as inhibitors | P. falciparum luciferase growth in erythrocytes, 48 h | 310,000 tested, 5.9% active | AID 504832; further: potency means the concentration at half of the fitted maximal effect; on the % scale 0 is the no-effect control and ±100 the full control effect
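Luminescence readout; reporter = integrated firefly luciferase in P. falciparum. RBC culture at 2% hematocrit, 0.1% parasitemia final, 37 C/5% CO2; decreased signal taken as growth inhibition.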
Pf growth 96h = inhibits malaria parasite growth, 96 h; P. falciparum luciferase reporter growth, 96 h; Potency, µM (top dose mostly 28.7 µM), for inactives: at the top dose activity change, negative = inhibition, actives largely listed as inhibitors; 320,000 tested, 6.9% active; AID 504834; further: potency means the concentration at half of the fitted maximal effect; on the % scale 0 is the no-effect control and ±100 the full control effect
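Luminescence readout: decreased luciferase signal marks inhibited growth of reporter-expressing P. falciparum in infected red cells (2% hematocrit, 0.05% parasitemia final), exposed to compound two generations (96 h, 37 C, 5% CO2).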
LmPK inh = inhibitors of Leishmania mexicana pyruvate kinase. 290,000 tested, 0.37% active. Q27686. purified LmPK, Kinase-Glo ATP luminescence, 1 h. Potency, µM (doses to about 57.5 µM), for inactives: at the highest dose activity change, negative = inhibition, most hits filed as inhibitors; further: potency means the concentration at half of the fitted maximal effect; on the % scale 0 is the no-effect control and ±100 the full control effect
Target sequence (Q27686 whole entry, looked up): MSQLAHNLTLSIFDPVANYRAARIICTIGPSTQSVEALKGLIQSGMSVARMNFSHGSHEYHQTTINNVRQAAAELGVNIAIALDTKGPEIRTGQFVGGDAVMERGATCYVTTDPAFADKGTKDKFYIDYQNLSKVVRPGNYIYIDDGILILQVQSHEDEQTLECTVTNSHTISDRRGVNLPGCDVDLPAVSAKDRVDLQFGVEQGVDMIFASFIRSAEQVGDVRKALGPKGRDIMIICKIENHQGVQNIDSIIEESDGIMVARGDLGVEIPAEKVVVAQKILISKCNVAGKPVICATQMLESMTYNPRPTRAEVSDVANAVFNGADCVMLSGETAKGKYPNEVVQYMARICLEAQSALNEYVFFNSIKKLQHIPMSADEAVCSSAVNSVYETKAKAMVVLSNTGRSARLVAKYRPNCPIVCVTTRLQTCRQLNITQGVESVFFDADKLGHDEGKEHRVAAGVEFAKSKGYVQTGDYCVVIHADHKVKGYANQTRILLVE
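Purified LmPK (0.1 nM) converted ADP (0.1 mM) to ATP with PEP (0.5 mM) in imidazole buffer pH 7.2 with KCl and MgCl2, 1 h at room temperature. ATP was read by Kinase-Glo luminescence; data normalized to uninhibited and no-enzyme controls.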
The depositor's hits bear a star; i = inactive; ? = inconclusive; / = not tested or not shown; [ ] = remark or other dose. Unless noted, the call rests on the fitted dose curve; in most records, active means well fitted inhibition curve with a large enough effect; inconclusive means small, poorly fitted or top-dose-only effect, or another doubt; inactive means no such curve, though single readings can be large or run the other way.

SMILES | Shiga inhibitor | CHX counter | Pf growth 48h | Pf growth 96h | LmPK inh
O=C(CCl)N(c1ccc(Cl)cc1)c1c[nH]c2ccccc12 | -14 | 12 | 2.3µM* | / | 1%
Cc1c(CCO)c(=O)n(C)n1C(=O)c1ccc(F)cc1 | -12 | 1 | 12% | 46% | -5%
Cc1ccccc1CNC(=O)CCc1ccccc1 | 35 | 18* | 25% | ? | -1%
Cc1nc(-c2cc(-c3nc(-c4cc(C(F)(F)F)cc(C(F)(F)F)c4)no3)no2)cs1 | 7 | -2 | 24% | 31% | -3%
COc1cc(C(C(=O)NC2CCCCC2)N(C(=O)Cc2c[nH]c3ccccc23)c2ccccc2C)cc(OC)c1OC (configuration not stated) | -10 | -2 | 13µM* | ? | -1%
Cc1nnc(SCc2cc(=O)[nH]c(=S)[nH]2)s1 | 9 | -5 | 10% | ? | 0%
O=C(Cn1ccc2ccccc2c1=O)NCC(=O)N1CCN(c2ccccc2F)CC1 | -5 | -1 | 17% | 16% | 1%
CN(C)c1ccc(/C=C(\C#N)c2ccccc2)cc1 | 63* | 57* | 350% | 138% | 0%
CC(=O)Nc1ccc2c(c1)C(C)(C)C(C)N2C (configuration not stated) | 23 | 9 | -8% | 10µM* | -9%
O=C(COc1ccc(Cl)cc1)NCCNc1ccc([N+](=O)[O-])cc1 | -3 | -2 | 19% | 3% | -2%
Cc1ccc(S(=O)(=O)NCc2ccccn2)cc1C | -2 | -3 | -22% | ? | -5%
Cc1ccc(S(=O)(=O)NC(=O)NCc2ccc(F)cc2)cc1 | 16 | -1 | 5% | 4.1µM* | 2%
Cc1ccc(C)c(C(=O)Nc2nc3ccccc3[nH]2)c1 | 61* | 24 | 43% | 53% | 3%
COc1ccc(-c2noc(CCC(=O)Nc3ccc(C)c(C)c3)n2)cc1 | 34 | 15* | -13% | / | 0%
O=C(COc1coc(CN2CCCc3ccccc32)cc1=O)Nc1cccc([N+](=O)[O-])c1 | / | / | ? | 6.6µM* | /
Cc1ncc([N+](=O)[O-])n1CC(=O)N/N=C/c1ccccc1F | -2 | 2 | 8% | 1% | 0%
COc1cc(OC)c2c(-c3ccccc3)cc(=O)oc2c1C(CCN1CCCC(C)C1)c1ccc2c(c1)OCO2 (configuration not stated) | -5 | -3 | 12µM* | ? | 1%
CCC(CCC(=O)Nc1cccc([N+](=O)[O-])c1)C(=O)O (configuration not stated) | -14 | -2 | 5% | 24% | 0%
O=C(COc1ccc(F)cc1)N1CCc2ccccc2C1 | 26 | 32* | 14% | 30% | 0%
O=c1ccn(-c2ccccc2)[nH]1 | -9 | 10 | 50% | 31% | 1%
O=[N+]([O-])c1cc2c(cc1/C=N/n1c(-c3ccccc3)n[nH]c1=S)OCO2 | 55* | 43* | 0% | 6% | 13%
CCC1CCCCN1C(=O)CSc1nnc(CNC(=O)COc2ccc(Cl)cc2)o1 (configuration not stated) | 9 | 2 | / | 10% | 7%
Cc1nc2ccccc2cc1OCc1ccccc1 | 22 | 46* | 48% | 76% | 0%
CCCCCN(C(=O)NC(=O)Nc1nncs1)S(C)(=O)=O | -7 | -2 | / | / | -1%
COc1ccccc1NS(=O)(=O)c1ccc(C(=O)NCCCN2CCCC2=O)cc1 | / | / | 12% | -8% | /
SMILES | Shiga inhibitor | CHX counter | Pf growth 48h | Pf growth 96h | LmPK inh
C=CCOc1c(Br)cc(CNn2c(C)n[nH]c2=S)cc1OC | -3 | -1 | -10% | -28% | 9%
CCSCC1COC(c2cccn2Cc2ccc(C)cc2)=N1 (configuration not stated) | 91 | 39* | ? | 39% | -6%
O=C1COc2ccc(S(=O)(=O)N3CCN(c4cccc(Cl)c4)CC3)cc2N1 | 20 | -4 | 13% | 13µM* | -14%
O=C(COc1ccc(C2SCCS2)cc1)NNC(=O)C(Cl)Cl | 48 | 22* | 39% | 72% | 5%
O=[N+]([O-])c1ccc2c(c1)N([O-])C1(CCCCC1)[N+]2=O | 19 | 0 | ? | -29% | -28%
CC(C)CN1CCC(=O)N([C@H](CO)Cc2ccccc2)CC1 | -6 | -1 | 35% | 39% | -5%
CCOC(=O)CN(C(=O)CSc1nnc2c(n1)[nH]c1ccc(OC)cc12)c1ccc(F)cc1 | -17 | 8 | 9.3µM* | 7% | -3%
Cc1sc2nc(C3CC3)nc(N3CCN(S(=O)(=O)c4ccc(F)cc4)CC3)c2c1C | -15 | -3 | 10µM* | 16% | -3%
CSCC[C@H](NC(=O)[C@@H]1CSC2c3ccccc3C(=O)N21)C(=O)N1CCC[C@H]1CO (some centres not stated) | -3 | -1 | 18% | -12% | 2%
Cc1nc(CSc2ccc(Cl)cc2)cc(N2CCOCC2)n1 | -2 | 10 | 4% | 7.4µM* | 1%
COc1c(C)cccc1C(=O)Nc1ccc(CN2CCOCC2)cc1 | 44* | 47* | 134% | / | -12%
OCC[C@@H]1C[C@H](O)[C@@H](O)[C@@]2(OCCc3ccccc32)O1 | -3 | -2 | 4% | 46% | 0%
COc1ccc(N(CC(=O)Nc2ccccc2C(=O)NCC(C)C)S(C)(=O)=O)cc1 | 3 | 1 | -13% | -6% | 5%
COc1ccc2sc(NC(=O)NC(=O)c3c(Cl)cccc3Cl)nc2c1 | 38 | 19* | 10µM* | 8.3µM* | -2%
O=[N+]([O-])c1ccccc1/C=N/n1c(C2CCCCC2)n[nH]c1=S | 87 | 34* | 20% | 17% | -19%
COc1ccc(-c2nc3c(s2)CN(S(C)(=O)=O)CC3)cc1OC | 31 | 13 | 34% | 33% | 1%
COc1cccc(/C=N/NC(=O)C(C)n2nnc3ccccc32)c1 (configuration not stated) | 23 | 25* | 14% | 3% | -1%
Cc1nc(OCc2ccccc2)c2ccccc2n1 | -17 | -1 | 4% | ? | 6%
CCC(C)NC(=O)c1ccc2nc(-c3ccc(OC)c(OC)c3)c(-c3ccc(OC)c(OC)c3)nc2c1 (configuration not stated) | -11 | 8 | 2.9µM* | 13µM* | 7%
COc1ccc(-c2nn(CCC#N)cc2C(=O)Nc2cccc(C(=O)O)c2)cc1[N+](=O)[O-] | -4 | -6 | 4% | -3% | -4%
Cc1nc(N)sc1C(=O)N/N=C/c1cccnc1 | 4 | 13 | -2% | 181% | -12%
COc1cc(CNc2ccc(C)c(C)c2)cc(OC)c1OC | 115 | 35 | ? | ? | 4%
O=C1OC2C[C@H]1[C@@H]1C(=O)N(Cc3ccccc3)CCC1C2I (some centres not stated) | i | 1 | / | / | /
